Among the data in the antibiotic and cytotoxicity screens of Wong et al. (2023) are cytotoxicity call values, retold here.

Screen size: about 39,000 compounds; about 3,300 (8.5%) were called active. Many of the other results were omitted from the sample, so actives are more common in it than they were.

This test relates to HepG2. Kind of test: cytotoxicity call (relative viability < 0.9). Particulars: 10 µM.
Turning to `CCCNC(=O)N(C)C[C@H]1Oc2cc(C#Cc3ccccn3)ccc2S(=O)(=O)N([C@H](C)CO)C[C@@H]1C`, the cytotoxicity call is “inactive”.
Then `C[C@@H]1CN([C@@H](C)CO)C(=O)c2cccc(NS(=O)(=O)c3cn(C)cn3)c2O[C@@H]1CN(C)Cc1ccccc1`, with “inactive”; and `CC(C)NC(=O)N(C)C[C@@H]1Oc2ccc(NC(=O)CCC(F)(F)F)cc2C(=O)N([C@H](C)CO)C[C@@H]1C`, with “inactive”.
As to `Cc1noc(C)c1NC(=O)Nc1ccc2c(c1)C(=O)N([C@@H](C)CO)C[C@H](C)[C@@H](CN(C)C(=O)NC(C)C)O2`, the cytotoxicity call is “inactive”.
For the molecule `C[C@H](CO)N1C[C@H](C)[C@H](CN(C)Cc2ccc(-c3ccccc3)cc2)Oc2ccc(NS(=O)(=O)c3ccc(F)cc3)cc2CC1=O`, the cytotoxicity call was “active”.
Consider `CNC[C@@H]1OCCCC[C@@H](C)Oc2ccc(NS(=O)(=O)c3cn(C)cn3)cc2C(=O)N([C@@H](C)CO)C[C@@H]1C`, for which the cytotoxicity call is “inactive”.
As for `Cc1noc(C)c1S(=O)(=O)N(C)C[C@H]1Oc2ccc(NS(=O)(=O)c3ccc(F)cc3)cc2CC(=O)N([C@@H](C)CO)C[C@H]1C`, the entry is “inactive”; as for `O=C(NCc1nc2ccccc2[nH]1)C1=C[C@H](c2ccc(C(F)(F)F)cc2)C[C@H](OCc2ccc(CO)cc2)O1`, “inactive”; as for `COc1cc(OC)nc(N=CNO)n1`, “inactive”.
In the case of `C[C@H](O)C#Cc1cnc2c(c1)C(=O)N([C@H](C)CO)C[C@@H](C)[C@H](CN(C)Cc1cncnc1)O2`, the cytotoxicity call was “inactive”.
For the molecule `C[C@H]1CN([C@@H](C)CO)C(=O)Cc2cc(NC(=O)CCCCCC(=O)Nc3ccccc3N)ccc2O[C@H]1CN(C)Cc1ccc(Oc2ccccc2)cc1`, the cytotoxicity call was “inactive”.
Regarding `CC(C)(C)N1C[C@H](C(=O)O)CC1=O`, the cytotoxicity call is “inactive”.
As for `COc1ccc(S(=O)(=O)N(C)C[C@H]2Oc3ccc(NS(=O)(=O)c4ccc(F)cc4)cc3CC(=O)N([C@H](C)CO)C[C@H]2C)cc1`, the cytotoxicity call is “inactive”.
`C[C@@H]1CN([C@@H](C)CO)C(=O)Cc2cc(NC(=O)CCC(F)(F)F)ccc2O[C@H]1CN(C)Cc1ccc(C(F)(F)F)cc1`: the cytotoxicity call was “inactive”.
Then `C[C@@H]1CN([C@H](C)CO)C(=O)c2cccc(NC(=O)NC3CCCCC3)c2O[C@@H]1CN(C)Cc1ccc(Cl)c(Cl)c1`, with “inactive”.
As for `C[C@H]1CN([C@@H](C)CO)C(=O)Cc2cc(NC(=O)C3CC3)ccc2O[C@@H]1CN(C)S(=O)(=O)c1ccccc1`, the cytotoxicity call is “inactive”.
`C[C@H]1CN([C@@H](C)CO)C(=O)c2cccc(NC(=O)c3ccncc3)c2O[C@@H]1CN(C)S(=O)(=O)c1cn(C)cn1`: the cytotoxicity call is “inactive”.
Turning to `COc1ccc(CN(C)C[C@@H]2OCCCC[C@@H](C)Oc3ccc(NC(=O)c4ccncc4)cc3C(=O)N([C@@H](C)CO)C[C@H]2C)cc1`, the cytotoxicity call is “inactive”.
Then `C[C@H]1CCCCO[C@H](CN(C)C(=O)Nc2cccc3ccccc23)[C@@H](C)CN([C@@H](C)CO)C(=O)c2cc(NC(=O)Nc3ccccc3)ccc2O1`, with “inactive”; and `C[C@H]1CN([C@@H](C)CO)C(=O)c2cccc(NC(=O)Nc3cccc4ccccc34)c2O[C@H]1CN(C)S(=O)(=O)c1ccc(F)cc1`, with “inactive”.
On to `CO[C@H]1CN(C)C(=O)c2cc(NS(=O)(=O)c3ccccc3)ccc2OC[C@@H](C)N(C(=O)NC(C)C)C[C@H]1C`, for which the cytotoxicity call was “inactive”.
Then `C[C@@H]1CN([C@@H](C)CO)C(=O)c2cc(NC(=O)Nc3cccc4ccccc34)ccc2O[C@H]1CN(C)Cc1ccc(C(F)(F)F)cc1`, with “active”; and `CC(C)Cc1ccc([C@@H](C)C(=O)Nc2ccc(Cl)cc2)cc1`, with “active”.
For the molecule `CN1CCN(C(=O)C[C@H]2CC[C@@H]3[C@H](COC[C@H](O)CN3C(=O)C3CC3)O2)CC1`, the cytotoxicity call was “inactive”.
With `Cc1noc(C)c1S(=O)(=O)Nc1ccc2c(c1)CC(=O)N([C@@H](C)CO)C[C@H](C)[C@@H](CN(C)C(=O)Nc1ccccc1)O2`, the cytotoxicity call was “inactive”.
Turning to `COC(=O)[C@@H](Cc1ccccc1)N[C@H](/C=C/C1CC1)[C@@H](O)CCn1cc(-c2ccc(C(=O)NO)cc2)nn1`, the cytotoxicity call was “active”.
As for `O=C(OC[C@H]1O[C@@H](OC(=O)c2cc(O)c(O)c(O)c2)[C@H](O)[C@@H](O)[C@@H]1O)c1cc(O)c(O)c(O)c1`, the entry is “inactive”; as for `C[C@@H]1CN([C@H](C)CO)C(=O)c2cc(NC(=O)Nc3ccc(C(F)(F)F)cc3)ccc2O[C@H]1CN(C)Cc1ccc2c(c1)OCO2`, “inactive”; as for `C[C@@H]1CCCCO[C@H](CN(C)C(=O)NC2CCCCC2)[C@H](C)CN([C@@H](C)CO)C(=O)c2cc(NC(=O)Cc3ccccc3)ccc2O1`, “inactive”.
For `C[C@@H]1CN([C@H](C)CO)C(=O)Cc2cc(NC(=O)NC3CCCCC3)ccc2O[C@H]1CN(C)Cc1ccc(C(=O)Nc2ccccc2N)cc1`, the cytotoxicity call was “inactive”.
Regarding `COc1ccc([C@@H](N)c2ccncc2)cc1`, the cytotoxicity call is “inactive”.
As to `COc1cccc(S(=O)(=O)N[C@@H]2C=C[C@H](CC(=O)NC3CCC3)O[C@H]2CO)c1`, the cytotoxicity call was “inactive”.
Take `C[C@@H]1CCCCO[C@H](CN(C)C(=O)c2ccncc2)[C@H](C)CN([C@H](C)CO)C(=O)c2cc(NS(C)(=O)=O)ccc2O1`: the cytotoxicity call is “inactive”.
For the molecule `O=C(C[C@H]1C[C@H]2c3cc(NC(=O)NC4CCCC4)ccc3O[C@H]2[C@@H](CO)O1)NCc1ccc(Oc2ccccc2)cc1`, the cytotoxicity call is “inactive”.
With `C[C@H]1CN([C@@H](C)CO)C(=O)Cc2cc(NC(=O)c3ccncc3)ccc2O[C@@H]1CN(C)S(=O)(=O)c1ccc(F)cc1`, the cytotoxicity call is “inactive”.
As for `C[C@@H]1CCCCO[C@H](CN(C)S(=O)(=O)c2ccccc2)[C@@H](C)CN([C@H](C)CO)C(=O)c2cc(NC(=O)Nc3ccccc3)ccc2O1`, the cytotoxicity call was “inactive”.
In the case of `COc1cc(C=CC(=O)O)cc(OC)c1OC`, the cytotoxicity call is “inactive”.
`Cc1ccc(S(=O)(=O)N[C@@H](Cc2ccccc2)C(=O)NCCn2cc(-c3ccc(C(=O)NO)s3)nn2)cc1`: the cytotoxicity call was “inactive”.
As for `CN(C)CCCNC(=O)C[C@@H]1CC[C@H]2[C@@H](COc3ccc(NS(C)(=O)=O)cc3C(=O)N2C)O1`, the entry is “inactive”; as for `COc1ccc(NC(=O)Nc2ccc3c(c2)CC(=O)N([C@@H](C)CO)C[C@@H](C)[C@@H](CN(C)Cc2ccc(-c4ccccc4)cc2)O3)cc1`, “active”; as for `COc1ccc(CN(C)C[C@@H]2OCCCC[C@H](C)Oc3ccc(NC(=O)Nc4ccccc4)cc3C(=O)N([C@@H](C)CO)C[C@@H]2C)cc1`, “inactive”.
Then `C[C@H](CO)N1C[C@H](C)[C@H](CN(C)Cc2ccc(C(=O)Nc3ccccc3N)cc2)Oc2c(NC(=O)NC3CCCCC3)cccc2C1=O`, with “active”; and `OC[C@H]1O[C@@H](O[C@H]2[C@H](O)[C@@H](O)[C@@H](O)O[C@@H]2CO)[C@H](O)[C@@H](O)[C@@H]1O`, with “inactive”.
Then `C[C@H]1CN([C@@H](C)CO)C(=O)c2ccccc2-c2ccccc2CO[C@H]1CN(C)Cc1ccc(-c2ccccc2)cc1`, with “inactive”; and `C[C@@H]1CN([C@@H](C)CO)C(=O)c2cc(NC(=O)c3ccncc3)ccc2O[C@@H](C)CCCCO[C@H]1CN(C)S(C)(=O)=O`, with “inactive”; and `CSc1cccc2sc(Nc3ccc(Cl)cc3)nc12`, with “inactive”.
Take `COc1ccc2c(c1)c(CC(=O)O)c(C)n2C(=O)c1ccc(Cl)cc1`: the cytotoxicity call is “inactive”.
As to `C[C@@H]1CN([C@@H](C)CO)C(=O)c2cc(NS(=O)(=O)c3ccccc3)ccc2O[C@@H](C)CCCCO[C@@H]1CN(C)Cc1ccc(C(F)(F)F)cc1`, the cytotoxicity call was “inactive”.
For the molecule `Cc1noc(C)c1NC(=O)N(C)C[C@@H]1OCCCC[C@@H](C)Oc2ccc(NC(=O)NC3CCCCC3)cc2C(=O)N([C@H](C)CO)C[C@@H]1C`, the cytotoxicity call is “inactive”.
Then `C=CC[C@@H](CC(=O)N(CCO)Cc1ccccc1)C(=O)N[C@H](COC(=O)[C@@H](CC=C)CC(=O)OC(C)(C)C)Cc1c[nH]c2ccccc12`, with “inactive”; and `CC1(C)OC2CC(=O)OCC23C1CC(=O)C1(C)C3CCC2(C)C(c3ccoc3)OC(=O)C3OC321` (stereo not drawn), with “inactive”.
For `O=C(Oc1ccccc1C(=O)O)c1ccccc1O`, the cytotoxicity call is “inactive”.
Regarding `COc1ccc(S(=O)(=O)N(C)C[C@H]2Oc3c(NS(=O)(=O)c4ccc(C)cc4)cccc3C(=O)N([C@H](C)CO)C[C@H]2C)cc1`, the cytotoxicity call was “inactive”.
On to `O=C1c2ccccc2[C@@]2(Cc3ccccc3N(CC(F)(F)F)C2=O)[C@H](c2ccc(CO)cc2)N1Cc1ccccc1`, for which the cytotoxicity call is “inactive”.
With `COc1ccc(S(=O)(=O)Nc2ccc3c(c2)C(=O)N([C@@H](C)CO)C[C@@H](C)[C@H](CN(C)C(=O)c2ccccc2)OCCCC[C@H](C)O3)cc1`, the cytotoxicity call is “inactive”.
Then `CC(C)CC#Cc1ccc2c(c1)O[C@@H](CN(C)C(=O)Cc1ccncc1)[C@H](C)CN([C@H](C)CO)S2(=O)=O`, with “inactive”; and `C=C(CO)C(=O)O[C@@H]1[C@H]2C(=C)C(=O)O[C@@H]2[C@H]2O[C@]2(C)CC/C=C(/C(=O)OC)[C@H]1OC(C)=O`, with “active”.
For `COc1ccc(NC(=O)Nc2ccc3c(c2)C(=O)N([C@@H](C)CO)C[C@H](C)[C@H](CN(C)C(=O)Nc2cccc4ccccc24)O3)cc1`, the cytotoxicity call is “active”.
Turning to `C[C@@H]1CCCCO[C@@H](CN(C)C(=O)Nc2ccc(F)cc2)[C@@H](C)CN([C@H](C)CO)C(=O)c2cc(NC(=O)Nc3ccc(F)cc3)ccc2O1`, the cytotoxicity call is “inactive”.
For the molecule `CC(/C=C/C(=O)NO)=C\c1ccccc1OCc1cn(CC(=O)N2CCN(c3ccccc3)CC2)nn1`, the cytotoxicity call was “inactive”.
As for `COc1ccc(S(=O)(=O)N(C)C[C@@H]2Oc3ccc(NC(=O)NC(C)C)cc3CC(=O)N([C@@H](C)CO)C[C@H]2C)cc1`, the entry is “inactive”; as for `C[C@H]1CN([C@@H](C)CO)C(=O)Cc2cc(NC(=O)Nc3ccc(C(F)(F)F)cc3)ccc2O[C@H]1CN(C)C(=O)Nc1ccc(F)cc1`, “active”.
Consider `C[C@H](CO)N1C[C@H](C)[C@@H](CN(C)S(=O)(=O)c2ccccc2)Oc2cc(C#Cc3ccncc3)ccc2S1(=O)=O`, for which the cytotoxicity call is “active”.
